In all, about 360,000 compounds went through this assay and about 2,200 (0.61%) were called active. The entries come from a sample that favours actives as a whole. A number with no mark means an inactive call.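 The calls were made as follows: active = inhibition above a per-plate cutoff, the plate's mean sample inhibition plus 3 SD (cut at about 24% in these data); inactive = the rest.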

The nature of this test: nonselective inhibitors of ATP calcium response in CHO-K1, primary screen, counter-screen for M1 antagonist project, cell-based, Fluo-8 calcium fluorescence, full deck, 1536-well (AID 602250).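 Also: 0% = DMSO plus EC80 ATP and 100% = DMSO alone without ATP.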 The following applies: CHO-K1 parental, ATP-induced calcium, Fluo-8 fluorescence; at 3 µM; stronger effect = higher value.
On to `CCC(=O)OC(Cc1ccccc1)(c1ccccc1)C(C)CN(C)C` (stereo not given), for which the inhibition was 25.3% (active).
As to `CN(C)S(=O)(=O)c1cc(C(=O)N2CCC(C(=O)O)(c3ccccc3)CC2)ccc1Cl`, the inhibition was -5.53%.
Under `CN1CCN(Cc2ccc(OC(F)(F)F)cc2)CC1` stands -3.91%; under `OC1/C(=C/c2ccc(C(F)(F)F)cc2)N2CCC1CC2` (stereo not given), -10.6%.
Under `CN(C)CC1Oc2ccccc2OC1(O)c1ccccc1` (stereo not given) stands -2.02%.

These data come from PubChem BioAssay AID602250 (The Scripps Research Institute Molecular Screening Center, 2012).
